Only some compounds are listed: those with a hit (about 1.4% of all), similar ones and a draw of the others.
Wee1 degr inh: inhibitors of human Wee1 degradation | P30291 | reporter increase, % at 5 µM | HeLa Luc-Wee1K328M stability, luciferase luminescence; 100% = proteasome inhibitor MG132 effect | AID 1321 | 220,000 tested, 1.2% active;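 active = activation above the mean of all tested compounds plus 3 SD, set per screening run, cut at about 8.8% in these data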;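 also: cells exposed to compound for 20 h before luminescence read; 0% = DMSO alone and 100% = MG132 at 30 µM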
Target sequence (P30291 whole entry K328M): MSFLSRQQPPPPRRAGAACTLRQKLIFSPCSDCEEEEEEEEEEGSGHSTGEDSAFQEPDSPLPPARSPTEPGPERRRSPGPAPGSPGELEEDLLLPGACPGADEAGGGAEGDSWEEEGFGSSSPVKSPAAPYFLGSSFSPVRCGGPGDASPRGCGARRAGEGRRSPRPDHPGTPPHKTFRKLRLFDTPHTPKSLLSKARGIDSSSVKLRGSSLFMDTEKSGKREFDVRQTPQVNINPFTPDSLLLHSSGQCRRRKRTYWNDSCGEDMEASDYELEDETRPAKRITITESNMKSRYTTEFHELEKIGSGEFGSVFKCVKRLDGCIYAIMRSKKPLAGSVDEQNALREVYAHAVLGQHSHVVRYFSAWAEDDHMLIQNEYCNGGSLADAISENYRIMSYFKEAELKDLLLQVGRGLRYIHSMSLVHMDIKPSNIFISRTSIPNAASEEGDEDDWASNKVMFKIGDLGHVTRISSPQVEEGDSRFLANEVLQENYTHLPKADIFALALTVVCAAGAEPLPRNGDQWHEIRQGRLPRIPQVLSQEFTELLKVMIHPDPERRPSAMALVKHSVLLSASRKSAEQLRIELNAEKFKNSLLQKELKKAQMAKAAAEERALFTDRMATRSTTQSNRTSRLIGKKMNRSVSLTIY
TNF death inh: inhibitors of TNF-alpha induced necroptosis in Jurkat FADD-/- cells; 220,000 tested, 0.068% active; Jurkat FADD-/- TNF necroptosis rescue, ATP luminescence, 24 h; 0 = TNF only, 100 = no-TNF cells; activation (protection from cell death), % at 10 µM;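 active = activation, meaning protection from cell death, of at least 50% relative to plate controls; inactive = activation below 50%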;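 also: necroptosis triggered by 40 ng/mL TNF-alpha added together with compound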
L929 necroptosis: L929 zVAD cell death inhibition; viability rescue, % at 10 µM; 220,000 tested, 0.38% active; L929 zVAD necroptosis rescue, ATP luminescence, 24 h; with zVAD 60 µM; AID 1377;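 active = activation, scaled between plate controls, above about 75%, limit read from the data; inactive = activation under that limit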;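 also: 0% = zVAD with DMSO and 100% = DMSO alone without zVAD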
V-ATPase pHluor: yeast V-ATPase proton transport regulation by pHLuorin; 350,000 tested, 0.37% active; AID 504577; S. cerevisiae, pHLuorin cytosolic pH fluorescence; response, % at 10 µM; in the data active = response mostly above about 7.3%, no sharp cut-off; inactive = mostly below about 5.4%; also: actives read high
HSV replic up: HSV replication enhancement. HSV replication augmentation in cells, fold increase. maximum fold increase. 220,000 tested, 0.005% active. AID 1956; in the data active = maximum fold increase above about 1.5; inconclusive = no clear call, values can overlap the other calls; tested in PC3 cells
zVAD necrop conf: confirmed blocker of zVAD induced death in L929 cells. activation (protection from necroptosis), % at 10 µM. L929 zVAD-induced necroptosis rescue, ATP luminescence, 24 h. shares compounds with L929 necroptosis. 760 tested, 16% active;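 active = mean protection from necroptosis of at least 50% over duplicate tests; inactive = mean protection below 50%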;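 also: 0% = cells with zVAD alone and 100% = vehicle cells without zVAD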
* = called active by the depositor; i = inactive; ? = inconclusive; / = not tested or not shown.

SMILES	Wee1 degr inh	TNF death inh	L929 necroptosis	V-ATPase pHluor	HSV replic up	zVAD necrop conf
Cc1ccccc1N(CC(=O)NC1CCCC1)C(=O)C1(C)CC(=O)N=C2C=CC=CN21 (stereo not drawn)	-2	0	-1	2	i	/
CCOc1ccc(NC(=O)Nc2ccc3nccnc3c2)cc1	9.4*	-4	92*	4	i	1
Cc1ccc(-c2nc(Nc3ccccc3)n[nH]2)cc1	0	12	77*	2	i	77*
O=C(NNc1cccc(Cl)n1)C1CC1	0	0	1	1	i	/
CCOc1ccc(-c2csc3ncn(-c4ccc(OC)cc4)c(=O)c23)cc1	-3	-8	-2	-1	i	/
CCN1C(=O)/C(=C/c2ccc(C)s2)NC1=S	-1	49	98*	2	i	94*
CC(C)c1ccc(C(=O)NC2=NCCS2)cc1	6	1	1	-1	i	/
CC1CCN(S(=O)(=O)c2ccc(C(=O)NCc3cccnc3)cc2)CC1	0	2	3	0	i	/
CN(C(=O)COC(=O)c1ccc2c(c1)OCO2)C1CCCCC1	/	/	/	-4	/	/
O=c1c(O)c(-c2ccc3c(c2)OCO3)oc2ccccc12	0	-1	77*	0	?	1
Cc1c(O)c2c(=O)n(-c3ccccc3)c(-c3ccccc3)cc2oc1=O	4	0	0	-2	i	/
O=C(/C(N=Nc1cccc([N+](=O)[O-])c1)=C(/O)c1ccc(Br)cc1)C(F)(F)F	-2	-21	2	/	i	/
COC(=O)c1ccc(/C=N/Nc2nc(C)c(C)s2)cc1	6	11	80*	4	i	2
COc1ccc(OC)c(S(=O)(=O)n2ccnc2C)c1	0	-1	1	-4	i	/
Cc1cc(C)cc(-c2nnc(SCC(=O)N3CCN(C(=O)c4ccco4)CC3)o2)c1	0	-7	85*	0	i	24
O=C(NN=C1CCCC1)c1ccccc1O	/	/	/	-3	/	/
CCN1CCN(Cc2ccc(NC(=O)c3ccc(C)c(NC(=O)c4csc(-c5ccncc5)n4)c3)cc2C(F)(F)F)CC1	/	-4	84*	-3	i	81*
O=C(CSc1nnc(COc2ccccc2Cl)o1)NC(=O)NC1CCCC1	-2	-5	87*	-2	i	35
Cc1cccc(NC(=O)c2ccc([N+](=O)[O-])s2)n1	/	/	/	-2	/	/
Cc1cc(C)cc(NC(=O)Nc2ccc(N3CCCCC3)cc2)c1	4	2	77*	12	i	34
COc1cccc(NC(=O)Nc2ccc(Br)cn2)c1	1	14	72	2	i	/
CCOC(=O)N1CCN(c2c(NCCN3CCN(Cc4ccccc4)CC3)c(=O)c2=O)CC1	4	0	1	0	i	/
O=C(NCCc1ccccc1)Nc1cccc(Cl)c1	-3	7	2	-2	i	/
Cc1cnc(NC(=O)C2CC=CCC2)s1 (stereo not drawn)	/	/	/	2	/	/
CCCC(=O)n1nc(-c2cccnc2)nc1NCc1cccs1	5	2	77*	-1	i	1
SMILES	Wee1 degr inh	TNF death inh	L929 necroptosis	V-ATPase pHluor	HSV replic up	zVAD necrop conf
COc1ccc([N+](=O)[O-])cc1NC(=O)C1CCCN1S(=O)(=O)c1cccs1 (stereo not drawn)	/	/	/	1	/	/
CC(=O)/C=C(\C)Nc1ccc(-c2cnc(-c3ccccc3)o2)cc1	3	-4	96*	3	i	22
CC(C)(C)n1nc(-c2ccc(F)cc2)c2c(N)ncnc21	-4	3	79*	3	i	41
Cc1ccc2c(C)nc(Nc3nc(CSc4nc5ccccc5[nH]4)cc(=O)[nH]3)nc2c1	-1	-22	87*	-2	i	53*
O=C(Nc1ccc(Cl)c(Cl)c1)Nc1ccc(N2CCCC2)c(S(=O)(=O)Nc2ccccc2Cl)c1	0	-2	4	2	i	/
CCOC(=O)[C@H]1[C@H]2COc3ccc(OC)cc3[C@@H]2N2C(=O)[C@H](C)NC(=O)[C@@]12C	/	/	/	-1	/	/
Fc1cccc(Cl)c1/C=N/Nc1ccccn1	-3	16	83*	-1	i	1
Cn1c(C(=O)NCCN2CCCCCC2)cc2c(=O)n(C)c3ccccc3c21	4	3	84*	2	i	10
CN(/N=C\c1ccc(O)c(O)c1)c1nc(-c2ccccc2)cc(-c2ccccc2)n1	-2	-18	40	0	i	/
COc1ccccc1OCCNC(=O)CCNC(=O)c1ccccc1OC	/	/	/	-2	/	/
Cc1ccc(C(=O)N/N=C/c2ccc(-c3cccc(Cl)c3)o2)cn1	-1	-3	2	-3	i	/
COc1cc(C(=O)OCC(=O)Nc2cccc(S(=O)(=O)N3CCCC3)c2)ccc1OCC(C)C	/	/	/	5	/	/
O=C(Cc1ccc(-n2cnnn2)cc1)NC12CC3CC(CC(C3)C1)C2	-2	0	86*	-1	i	35
Cc1ccc(OCC(O)Cn2c(=N)n(CCN3CCCCC3)c3ccccc32)cc1 (stereo not drawn)	-3	-6	6	-2	i	/
COc1ccc(-n2cnc3cc([N+](=O)[O-])ccc32)cc1	-1	2	79*	0	i	1
CC(C)C(=O)Nc1cccc(C(=O)Nc2nccs2)c1	0	-2	77*	0	i	13
COc1ccc(CC(=O)Nc2nccs2)cc1S(=O)(=O)N1CCOCC1	/	/	/	-1	/	/
CCN(C(=O)CSc1nc(C)c(C)c(C)n1)C1CCS(=O)(=O)C1 (stereo not drawn)	/	/	/	3	/	/
Cc1csc(SC(C)C(=O)NC2CCCCC2C)n1 (stereo not drawn)	/	/	/	0	/	/
NC(=O)c1c(-c2ccccc2)oc2ccc(O)cc12	-3	0	85*	20	i	40
CC(=O)c1cnc2cc(-c3ccc(C)cc3)nn2c1C	1	-2	1	-4	i	/
Fc1cccc(F)c1/C=N/Nc1ccccn1	0	13	90*	-2	i	24
Nn1cnn(Cc2ccccc2)c1=S	6	6	88*	3	i	32
CCCCNC(=O)c1ccc2c(c1)ncn2C1CCCCC1	1	2	79*	1	i	33
Cc1ccccc1Nc1nc(N)nc(CSc2nnnn2C)n1	3	0	1	-2	i	/
CC(=O)Nc1ccc(Nc2ncc([N+](=O)[O-])c(Nc3ccc(NC(C)=O)cc3)n2)cc1	-1	-11	90*	-3	/	26
C(=N\Nc1nc2ccccc2[nH]1)/c1ccccc1	1	13	84*	0	i	7
CCOc1cc(NC(=O)c2cccs2)c(OCC)cc1NC(=O)CCC(=O)NCCN1CCOCC1	-2	1	0	0	i	/
COc1ccc(-c2cc(C(=O)Nc3cc(OC)cc(C(=O)Nc4cccc(C(F)(F)F)c4)c3)[nH]n2)cc1	/	2	79*	2	i	3
O=C(Nc1cccc(Cl)c1)N1N=CCC1c1ccccc1 (stereo not drawn)	-4	92*	89*	-4	i	85*
